# SENP8 block-1 = human SENP8 protease inhibitors, primary screen, biochemical, fluorescence, Nedd8 protein substrate, uHTS | Sentrin-specific protease 8 (Homo sapiens), Q96LD8 | recombinant SENP8 | inhibition, % at 20 µM | 0.64% of 360,000 active; in the data active means inhibition mostly above about 40%, no sharp cut-off; inactive means mostly below about 27%
# SENP6 block = SENP6 protease inhibitors, primary screen, biochemical, luminescence, uHTS | Sentrin-specific protease 6 (Homo sapiens), Q9GZR1 | Recombinant SENP6 catalytic domain, aminoluciferin luminescence | inhibition, % at 10 µM | 1.8% of 330,000 active | AID 2599, 2010;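 active means inhibition above about 50% at the single tested dose, limit read from the data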;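 further: plate controls were DMSO wells with enzyme for no effect and DMSO wells lacking enzyme for full effect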
# Target sequence (Q9GZR1 628-1112 limits assumed): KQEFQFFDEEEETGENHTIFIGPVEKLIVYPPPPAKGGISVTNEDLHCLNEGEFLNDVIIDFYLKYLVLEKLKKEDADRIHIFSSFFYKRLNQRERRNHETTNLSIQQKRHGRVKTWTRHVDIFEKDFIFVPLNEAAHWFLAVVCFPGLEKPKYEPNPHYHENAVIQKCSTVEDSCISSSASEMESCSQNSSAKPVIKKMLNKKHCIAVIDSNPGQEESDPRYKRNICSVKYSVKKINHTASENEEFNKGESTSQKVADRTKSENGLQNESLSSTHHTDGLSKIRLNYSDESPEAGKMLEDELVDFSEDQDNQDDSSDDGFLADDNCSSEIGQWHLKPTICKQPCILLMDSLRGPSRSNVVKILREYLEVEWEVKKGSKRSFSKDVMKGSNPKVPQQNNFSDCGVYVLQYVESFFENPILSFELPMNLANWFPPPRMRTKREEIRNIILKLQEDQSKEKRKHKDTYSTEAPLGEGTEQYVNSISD
# PPC-1+TRAIL kill = compounds killing PPC-1 cancer cells with TRAIL present, primary screen, TRAIL potentiator project, ATPLite luminescence, uHTS | PPC-1 cells + TRAIL, ATPLite viability luminescence | AID 1443, 2008 | cell killing (% activity), % at 4 µM or 5 µM | 0.41% of 220,000 active;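 active means cell killing above 50% in the first pass at 4 µM, then a duplicate retest at 5 µM averaging 50% or more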;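 further: plate controls were cells with TRAIL plus DMSO for no effect and medium-only wells lacking cells for full effect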
# TRAIL sens C8 = viability loss with TRAIL in NB7+C8 cells, primary screen, TRAIL sensitizer project, cell-based, ATPlite luminescence. inhibition (viability loss, TRAIL sensitization), % at 10 µM. AID 624354, 2012. 1% of 360,000 active;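 active means compounds causing at least 50% loss of cell viability in the single-dose screen, relative to plate controls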
# SENP7 inh = SENP7 protease inhibitors, primary screen, biochemical, luminescence, uHTS | inhibition, % at 5 µM | AID 434973, 2010 | recombinant SENP7, Z-RLRGG-aminoluciferin luminescence, 40 min | 1.5% of 330,000 active;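 active means inhibition above about 50% at the single test dose, limit read from the data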;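 further: plate controls were DMSO with enzyme for no effect and no enzyme buffer wells for full effect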
# SENP8 block-2 = SENP8 protease inhibitors, primary screen, biochemical, luminescence | purified SENP8, Z-RLRGG-aminoluciferin cleavage | 1.2% of 330,000 active | inhibition, % at 10 µM; in the data active means inhibition above about 50%
# SENP8 conf = SENP8 protease inhibitors, retest, confirmation, biochemical, luminescence, single concentration; shares compounds with SENP7 inh; Recombinant SENP8, Z-RLRGG-aminoluciferin luminescence, 60 min; inhibition, % at 12.5 µM; 40% of 6,200 active; AID 488912, 2010;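 active means mean inhibition across replicates above about 50%, limit read from the data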
# SENP6 conf = SENP6 protease inhibitors, confirmation, biochemical, luminescence, single concentration. recombinant SENP6, Z-RLRGG-aminoluciferin luminescence. inhibition, % at 12.5 µM. 58% of 6,200 active. shares compounds with SENP7 inh
# SENP7 conf = SENP7 protease inhibitors, retest, confirmation, biochemical, luminescence, single concentration; shares compounds with SENP7 inh; recombinant SENP7, Z-RLRGG-aminoluciferin luminescence, 40 min; inhibition, % at 12.5 µM; 69% of 6,200 active; AID 488917, 2010
# Casp3 select = caspase-3 protease inhibitors, confirmation, selectivity assay for SENP inhibitor project, biochemical, single concentration; 60% of 6,200 active; inhibition, % at 12.5 µM; shares compounds with SENP7 inh; purified caspase-3, Z-DEVD-aminoluciferin luminescence, 60 min;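 active means mean inhibition above about 50%, limit read from the data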;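 further: plate controls were enzyme with DMSO for no effect and wells without caspase-3 for full effect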
# Target sequence (P42574 28-227 limits assumed): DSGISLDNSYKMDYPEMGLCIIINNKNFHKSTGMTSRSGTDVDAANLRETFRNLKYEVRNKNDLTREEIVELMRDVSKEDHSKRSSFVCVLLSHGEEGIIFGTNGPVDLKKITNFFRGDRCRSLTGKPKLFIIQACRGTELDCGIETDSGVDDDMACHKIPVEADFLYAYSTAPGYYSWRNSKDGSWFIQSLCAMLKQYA
# Luc interf = counter-screen for SENP inhibitors: luminescence interference. shares compounds with SENP7 inh. Pre-incubated SENP8/Z-RLRGG-aminoluciferin, luciferase luminescence interference. inhibition, % at 12.5 µM. 39% of 6,200 active. AID 488919;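 active means mean inhibition above about 50% when retested at one dose, limit read from the data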;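 further: plate controls were DMSO wells with completed reaction for no effect and substrate without enzyme for full effect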
# * = called active by the depositor; . = not tested or not shown. A selection: hits, their analogues and other compounds. The true share with any hit is near 3%.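 How the source made its calls, unless noted: active means mean inhibition above about 50% in the one-dose retest (limit read from the data); inactive means the rest.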
SMILES,SENP8 block-1,SENP6 block,PPC-1+TRAIL kill,TRAIL sens C8,SENP7 inh,SENP8 block-2,SENP8 conf,SENP6 conf,SENP7 conf,Casp3 select,Luc interf
CCOC(=O)c1sc(NC(=O)C2CCC2)cc1C,-15.3,3.9,33.0,17.2,0.5,1.3,.,.,.,.,.
COC(=O)c1ccc(Cn2nnc3c(=O)[nH]c(C4CCCN(S(=O)(=O)c5cccc(Cl)c5)C4)nc32)cc1 (stereo unspecified),10.7,7.0,.,-2.6,2.6,2.8,.,.,.,.,.
COc1ccc(-n2nc3cc(C)c(NC(=O)C(C)C)cc3n2)cc1,.,.,45.0,.,.,.,.,.,.,.,.
Cc1cccc(NS(=O)(=O)c2ccc(C)c(C(=O)NNC(=O)c3csc(N4CCOCC4)n3)c2)c1,0.8,.,.,1.6,.,.,.,.,.,.,.
O=C(Nc1ccc(S(=O)(=O)N2CCCC2)cc1)c1cncc(Br)c1,-5.2,8.2,.,-12.7,2.1,-2.0,.,.,.,.,.
O=C(OCc1csc(-c2ccccc2)n1)c1cccs1,20.0,95.5*,13.4,4.6,96.3*,91.5*,96.7*,97.4*,101.3*,91.4*,90.3*
CCn1c(O)c(/C=C2\C=NN=C2c2ccccc2)sc1=S,29.2,-9.0,28.1,30.2,-2.9,-4.3,.,.,.,.,.
CCN1CCN(S(=O)(=O)c2ccc(Cl)c(C(=O)N(C)CC(=O)Nc3c(C)cccc3C)c2)CC1,15.4,.,.,8.2,.,.,.,.,.,.,.
N#Cc1ccc(CN2CCN(C(=O)CN3C(=O)NC4(CCCC4)C3=O)CC2)cc1,-6.5,-9.7,.,-4.8,-6.8,-4.4,.,.,.,.,.
CC(=O)Nc1ccc(S(=O)(=O)Nc2nc3ccccc3nc2N2CCc3ccccc3C2)cc1,-276.0,10.7,26.8,5.9,13.7,7.5,.,.,.,.,.
O=C(CC(c1cccs1)S(=O)(=O)c1ccccc1)c1ccc(F)cc1 (stereo unspecified),2.0,52.4*,4.2,-3.5,30.2,23.1,2.8,-2.0,9.2,5.0,7.8
COc1ccc(/C(N)=N/OC(=O)c2ccc(Br)o2)cc1,14.4,42.6,.,42.2,16.2,2.1,.,.,.,.,.
Cc1ccc(C(=O)ONc2ccc(N=O)cc2)cc1,25.6,96.1*,15.1,-5.1,99.9*,97.8*,30.5,100.7*,103.7*,90.5*,31.1
Cc1ccc(-c2noc(COC(=O)c3ccco3)n2)cc1,14.8,78.2*,.,15.3,68.0*,62.8*,76.3*,76.3*,94.6*,71.5*,68.1*
CS(=O)(=O)c1cccc(C(=O)Nc2cccc(-c3nc4ccccc4[nH]3)c2)c1,-0.5,96.2*,.,22.0,96.4*,91.0*,96.4*,97.1*,102.2*,47.6,96.2*
Cn1c(=N)n(CC(=O)c2ccc(F)cc2)c2ccccc21,21.7,61.7*,.,80.3*,19.7,46.4,34.3,25.4,25.2,38.4,61.8*
CCCCCN(C(=O)CCC(=O)OCCOc1ccccc1Cl)c1c(N)n(CCCC)c(=O)[nH]c1=O,5.6,-6.8,.,-6.3,-6.5,-1.9,.,.,.,.,.
COc1cccc(NC(=O)c2ncc(Cl)c(Cl)c2Cl)c1,16.9,69.5*,-6.8,1.3,90.3*,86.9*,49.0,88.9*,100.6*,91.4*,17.8
CCOC(=O)c1sc(NC(=O)c2ccc(C)o2)nc1C,-99.0,70.4*,34.8,39.2,11.7,63.5*,35.9,74.1*,90.6*,84.5*,19.0
Cc1c(Cc2ccccc2)c(=O)oc2cc(OC(C)C(=O)NCC3CCC(C(=O)O)CC3)c(Cl)cc12 (stereo unspecified),-191.0,-6.5,.,7.8,1.4,-5.6,.,.,.,.,.
CC(C)N1C(=O)S/C(=C\c2ccc(-c3ccc(Cl)c(C(=O)O)c3)o2)C1=O,-191.3,91.2*,.,-3.1,77.3*,86.4*,94.1*,93.7*,98.7*,37.7,89.5*
COC(=O)C(Cc1ccc(O)cc1)NC(=O)NC12CC3CC(CC(C3)C1)C2 (stereo unspecified),17.9,10.2,.,-1.0,5.0,6.4,.,.,.,.,.
NC(=O)c1ccccc1NC(=O)Nc1cccc(Cl)c1,-161.9,60.5*,10.5,-23.2,92.1*,81.9*,86.5*,87.3*,99.4*,81.8*,88.7*
CS/C(N)=N/C(=S)Nc1cccc(Cl)c1,22.2,58.0*,12.0,5.7,21.3,4.9,71.7*,67.8*,88.5*,56.7*,75.5*
Fc1cccc2sc(Nc3nnc(-c4ccccc4)o3)nc12,-314.6,85.1*,40.4,52.5*,45.4,63.0*,8.1,7.4,1.4,60.3*,2.7
SMILES,SENP8 block-1,SENP6 block,PPC-1+TRAIL kill,TRAIL sens C8,SENP7 inh,SENP8 block-2,SENP8 conf,SENP6 conf,SENP7 conf,Casp3 select,Luc interf
CN(C(=O)c1ccc(NC(=O)Cc2ccc(NC(=O)C3CCCN(S(=O)(=O)c4cccc([N+](=O)[O-])c4)C3)cc2)cc1)C1CCCC1 (stereo unspecified),9.2,.,.,-10.1,.,.,.,.,.,.,.
COc1ccc(CC(=O)NNS(=O)(=O)c2cccc([N+](=O)[O-])c2)cc1OC,13.9,-6.9,.,9.9,-4.8,2.7,.,.,.,.,.
O=c1c2c(nc3cc(-c4ccccc4)[nH]n13)CCC2,-232.6,57.2*,36.8,32.0,45.4,19.3,22.1,15.5,29.9,43.5,7.2
CC(=O)OCC1=C[C@@H]2OC(=O)C3=CO[C@@H](O[C@@H]4O[C@H](CO)[C@@H](O)[C@H](O)[C@H]4O)[C@H]1[C@@H]32,20.8,-1.9,.,2.8,2.0,-2.4,.,.,.,.,.
O=C(Nc1ccc2c(c1)OCO2)c1cccs1,0.1,64.5*,13.1,22.4,47.9,16.0,49.4,42.5,72.1*,73.7*,55.4*
NC(c1ccccc1)c1ccncc1 (stereo unspecified),6.8,2.6,.,-14.9,-1.3,-1.5,.,.,.,.,.
CCCCCCOc1ccc(C(=O)O)cc1C#N,19.7,76.8*,15.5,-5.1,5.8,61.1*,61.1*,60.9*,85.4*,76.6*,75.0*
Cc1ccc(/C(N)=N/OC(=O)c2ccc(Cl)cc2Cl)cc1,4.9,79.0*,57.2*,66.7*,64.1*,49.3,33.4,50.2*,84.2*,46.6,59.1*
Cc1cc(C(=O)N/N=C/c2ccc(C)o2)c2ccccc2n1,12.3,-10.4,33.8,23.3,4.1,-4.7,.,.,.,.,.

# Bioassay records (PubChem BioAssay)
